Data reported in paper PMC11062922 (Nature Chemical Biology, 2023).
Read-outs that look alike come from different tables or passages of the source.

Key:
Parameters in all cases: species or system human, MV4-11 + K-562 + COLO205 + SK-N-BE2 + OVCAR-8
MAP4K2 = settings: read-out: apparent Kd; compound concentrations:100 nM and 1000 nM (sheet 'Samples'); n = 1
PIM2 = settings: read-out: apparent Kd; compound concentrations:100 nM and 1000 nM (sheet 'Samples'); n = 1
SLK = settings: read-out: apparent Kd, n = 1
ACVR1 = settings: read-out: apparent Kd; compound concentrations:100 nM and 1000 nM (sheet 'Samples'); n = 1
CDK10 = settings: read-out: apparent Kd; compound concentrations:100 nM and 1000 nM (sheet 'Samples'); n = 1
IKBKE = settings: read-out: apparent Kd; compound concentrations:100 nM and 1000 nM (sheet 'Samples'); n = 1
NEK9 = settings: read-out: apparent Kd, n = 1
PIK3C3 = settings: read-out: apparent Kd, n = 1
AKT3 = settings: read-out: apparent Kd, compound concentrations: 100 nM and 1000 nM (sheet 'Samples'), n = 1
AKT2 = settings: read-out: apparent Kd, n = 1
TGFBR1 = settings: read-out: apparent Kd; compound concentrations:100 nM and 1000 nM (sheet 'Samples'); n = 1
PIK3C2A = settings: read-out: apparent Kd, n = 1
DDR1 = settings: read-out: apparent Kd; compound concentrations: 100 nM and 1000 nM (sheet 'Samples'), CATDS: 4.92942958534755E-2; n = 1
TP53RK = settings: read-out: apparent Kd, n = 1
MAP4K5 = settings: read-out: apparent Kd; compound concentrations:100 nM and 1000 nM (sheet 'Samples'); n = 1
MAP4K3 = settings: read-out: apparent Kd; compound concentrations: 100 nM and 1000 nM (sheet 'Samples'), CATDS: 1.6349767602700901E-2; n = 1
MAP2K2 = settings: read-out: apparent Kd; compound concentrations:100 nM and 1000 nM (sheet 'Samples'); n = 1
STK11 = settings: read-out: apparent Kd, n = 1
[1] = compound concentrations:100 nM and 1000 nM (sheet 'Samples')

O=C(O)C(F)(F)F.O=c1[nH]ccc2nc(N[C@@H]3CCNC3)nc(Nc3cc(Cl)cc(Cl)c3)c12 [GSK2188764A]
potency estimated from few doses (MAP4K2): 70.1 nM | potency estimated from few doses (PIM2): 2030 nM | potency estimated from few doses (SLK; [1]): 826 nM

CN(C)CC(O)COc1ccc(Nc2nccc(-c3cnn4nc(N5CCOCC5)ccc34)n2)cc1 (centres unmarked) [GW767488X]
potency estimated from few doses (ACVR1): 455 nM | potency estimated from few doses (CDK10): 1360 nM | potency estimated from few doses (IKBKE): 2010 nM | potency estimated from few doses (NEK9; [1]): 314 nM | potency estimated from few doses (PIK3C3; [1]): 581 nM

CCN(CC)Cc1ccc(Nc2nccc(-c3cnn4ncccc34)n2)cc1 [GW780056X]
potency estimated from few doses (NEK9; compound concentrations: 100 nM and 1000 nM (sheet 'Samples'), CATDS: 2.0464339173062999E-2): 1220 nM

CCCc1cc(N2CCCN(C)CC2)nc2sc3c(N)ncnc3c12 [BI00604564]
potency estimated from few doses (AKT3; CATDS: 0.13900414431421401): 1920 nM

CNc1cc(-c2ccc3c(N)n[nH]c3c2)nc(N)n1 [GSK2224810A]
potency estimated from few doses (AKT2; [1]): 1880 nM | potency estimated from few doses (TGFBR1): 1160 nM

c1ccc(-c2n[nH]cc2Nc2ccnc3ccccc23)nc1 [GW694077X]
potency estimated from few doses (AKT2; compound concentrations: 100 nM and 1000 nM (sheet 'Samples'), CATDS: 2.2309238886047199E-2): 2350 nM | potency estimated from few doses (PIK3C2A; compound concentrations: 100 nM and 1000 nM (sheet 'Samples'), CATDS: 2.3388870990997498E-2): 1900 nM

CN(c1ccc(NC(=O)NCCN2CCOCC2)cc1)c1ccnc(Nc2ccc(CS(C)(=O)=O)cc2)n1.Cl [GW830365A]
potency estimated from few doses (DDR1): 1360 nM

CCn1c(-c2nonc2N)nc2cncc(C(=O)N3CC[C@H](N)C3)c21.Cl [SB-772077-B]
potency estimated from few doses (PIM2): 122 nM

CCC(CC)(CC)n1cnc2c(N)ncnc21 [SKF-97620]
potency estimated from few doses (PIK3C2A; compound concentrations: 100 nM and 1000 nM (sheet 'Samples'), CATDS: 2.66380598887557E-2): 1430 nM | potency estimated from few doses (PIK3C3; compound concentrations: 100 nM and 1000 nM (sheet 'Samples'), CATDS: 3.20593447179814E-2): 852 nM

Cl.Cn1c(=O)c(Cc2ccccc2F)cc2cnc(NC3CCOCC3)nc21 [RO3305377-001]
potency estimated from few doses (AKT3; CATDS: 1.8504555943704901E-2): 1380 nM

Cc1cc(NC(=O)c2cccc(NC(=O)/C=C/CN(C)C)c2)ccc1Nc1nccc(-c2cccnc2)n1 [JNK-IN-7]
potency estimated from few doses (CDK10): 844 nM | potency estimated from few doses (NEK9; [1]): 1380 nM | potency estimated from few doses (PIK3C3; [1]): 1570 nM

Nc1nccc(-c2ccc3c(N)n[nH]c3c2)n1 [GSK1034945A]
potency estimated from few doses (TP53RK; [1]): 1540 nM

Cl.Nc1nc(-c2ccc3c(c2)C(=Cc2cc(Br)c(O)c(Br)c2)C(=O)N3)cs1 [GW407323A]
potency estimated from few doses (TP53RK; compound concentrations: 100 nM and 1000 nM (sheet 'Samples'), CATDS: 2.8034660612356401E-2): 1950 nM

Cc1occc1-c1nc(N)c(OC[C@@H](N)Cc2c[nH]c3ccccc23)cc1-c1cc2c(C)n[nH]c2cn1 [GSK1660450B]
potency estimated from few doses (MAP4K5): 50.5 nM

NS(=O)(=O)c1ccc(NC=C2C(=O)Nc3ccc4ncsc4c32)cc1 [GW589933X]
potency estimated from few doses (MAP4K3): 2070 nM

COc1ccc(Nc2nccc(NCCNC(=O)Nc3cc(C)ccc3C)n2)cc1 [GSK1379899A]
potency estimated from few doses (AKT2; compound concentrations: 100 nM and 1000 nM (sheet 'Samples'), CATDS: 3.9720416292935899E-2): 2190 nM

Nc1nc(-c2ccc3c(N)n[nH]c3c2)cc(N2CCCC(NC(=O)c3ccccc3)C2)n1 (centres unmarked) [GSK2286775B]
potency estimated from few doses (AKT2; [1]): 1370 nM | potency estimated from few doses (IKBKE): 298 nM | potency estimated from few doses (MAP2K2): 1560 nM | potency estimated from few doses (PIK3C2A; [1]): 1910 nM | potency estimated from few doses (TP53RK; [1]): 2230 nM

COc1cc[nH]c1/C=C1\C(=O)Nc2ccc(F)c(C#C[C@@H](O)[C@@H](N)[C@@H](C)O)c21 [RO0283120-000]
potency estimated from few doses (MAP4K2): 1070 nM | potency estimated from few doses (STK11; [1]): 1010 nM

CN[C@H](C#Cc1c(F)ccc2c1/C(=C/c1[nH]ccc1OC)C(=O)N2)CO.Cl [RO0283049-001]
potency estimated from few doses (STK11; compound concentrations: 100 nM and 1000 nM (sheet 'Samples'), CATDS: 2.2375085806392098E-2): 1190 nM

CC(C)N1CC(=O)N(C)c2cnc(Nc3cccc(S(=O)(=O)CCN4CCOCC4)c3)nc21 [BI00009348]
potency estimated from few doses (SLK; compound concentrations: 100 nM and 1000 nM (sheet 'Samples'), CATDS: 4.9346970439547798E-2): 1920 nM

O=C(Nc1n[nH]c2nc(-c3ccccc3O)ccc12)C1CC1 [SB-711880]
potency estimated from few doses (MAP4K2): 1460 nM | potency estimated from few doses (MAP4K5): 1760 nM
